The source made the active and inactive calls. Rule for the calls: active = hit-call score of the fitted dose curve at least 0.9, where 1 is the maximum; inactive = score below 0.9.
Assays:
[1] = read-out: Interleukin-8 (IL8), CXCL8 (gene 3576); experiment: BSK_CASM3C_IL8: BioMAP Diversity Plus: CASM3C Assay for Interleukin-8 (IL8) Biomarker Activity (AID 2283042); details: primary human coronary artery smooth muscle cells; actives raise or lower the signal;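 note: IL-8 protein level quantified by ELISA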
[2] = read-out: Human Leukocyte Antigen - DR isotype (HLADR), HLA-DRA (gene 3122); experiment: BSK_CASM3C_HLADR: BioMAP Diversity Plus: CASM3C Assay for Human Leukocyte Antigen - DR isotype (HLADR) Biomarker Activity (AID 2283043); details: primary human coronary artery smooth muscle cells; actives raise or lower the signal;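 note: cell-surface HLA-DR protein level quantified by ELISA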
[3] = read-out: Macrophage colony-stimulating factor (MCSF), CSF1 (gene 1435); experiment: BSK_CASM3C_MCSF: BioMAP Diversity Plus: CASM3C Assay for Macrophage colony-stimulating factor (MCSF) Biomarker Activity (AID 2283044); details: primary human coronary artery smooth muscle cells; actives raise or lower the signal;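 note: M-CSF protein amount quantified by ELISA after 24 h exposure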
[4] = read-out: Low-density lipoprotein receptor (LDLR), LDLR (gene 3949); experiment: BSK_CASM3C_LDLR: BioMAP Diversity Plus: CASM3C Assay for Low-density lipoprotein receptor (LDLR) Biomarker Activity (AID 2283045); details: primary human coronary artery smooth muscle cells; actives raise or lower the signal;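 note: LDLR protein level on the cell surface quantified by ELISA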
[5] = read-out: Monocyte Chemoattractant Protein-1 (MCP1), CCL2 (gene 6347); experiment: BSK_CASM3C_MCP1: BioMAP Diversity Plus: CASM3C Assay for Monocyte Chemoattractant Protein-1 (MCP1) Biomarker Activity (AID 2283046); details: primary human coronary artery smooth muscle cells; actives raise or lower the signal;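 note: MCP-1 level quantified by ELISA 24 h after dosing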
[6] = BSK_CASM3C_Proliferation: Cell Proliferation Assessment in the BioMAP Diversity Plus: CASM3C Assay (AID 2283047); details: primary human coronary artery smooth muscle cells;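 note: sulforhodamine B total protein stain as relative cell number at 560 nm; sub-confluent cells exposed 48 h before staining; fitted both ways against DMSO so gain or loss of cell number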
[7] = read-out: Monokine induced gamma interferon (MIG), CXCL9 (gene 4283); experiment: BSK_CASM3C_MIG: BioMAP Diversity Plus: CASM3C Assay for Monokine induced gamma interferon (MIG) Biomarker Activity (AID 2283048); details: primary human coronary artery smooth muscle cells; actives raise or lower the signal;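 note: MIG protein level measured by ELISA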
[8] = read-out: serum amyloid A (SAA), SAA1 (gene 6288); experiment: BSK_CASM3C_SAA: BioMAP Diversity Plus: CASM3C Assay for serum amyloid A (SAA) Biomarker Activity (AID 2283049); details: primary human coronary artery smooth muscle cells; actives raise or lower the signal;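 note: SAA protein level quantified by ELISA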
[9] = BSK_CASM3C_SRB: Viability Assessment in the BioMAP Diversity Plus: CASM3C Assay (AID 2283050); details: primary human coronary artery smooth muscle cells;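 note: total protein by SRB staining as cytotoxicity measure in parallel cultures; cells exposed to compound for 24 h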
[10] = read-out: Thrombomodulin, THBD (gene 7056); experiment: BSK_CASM3C_Thrombomodulin: BioMAP Diversity Plus: CASM3C Assay for Thrombomodulin Biomarker Activity (AID 2283051); details: primary human coronary artery smooth muscle cells; actives raise or lower the signal;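 note: thrombomodulin protein level measured by ELISA 24 h after dosing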

SMILES | outcome [1] | outcome [2] | outcome [3] | outcome [4] | outcome [5] | outcome [6] | outcome [7] | outcome [8] | outcome [9] | outcome [10] | AC50 [3] | AC50 [10] | AC50 [2] | AC50 [4] | AC50 [5] | AC50 [6] | AC50 [9]
CCCCC(CC)COC(=O)CCCCCCCC(=O)OCC(CC)CCCC (stereo not given) | inactive | inactive | inactive | inactive | inactive | inactive | inactive | inactive | inactive | inactive |  |  |  |  |  |  | 
O=C(O)c1cccnc1 | inactive | inactive | inactive | inactive | inactive | inactive | inactive | inactive | inactive | inactive |  |  |  |  |  |  | 
CN(C)CCCN(C)CCCN(C)C | inactive | inactive | inactive | inactive | inactive | inactive | inactive | inactive | inactive | inactive |  |  |  |  |  |  | 
Cc1occc(=O)c1O | inactive | inactive | inactive | inactive | inactive | inactive | inactive | inactive | inactive | inactive |  |  |  |  |  |  | 
CO[C@@H]1COCC[C@@H]1N[C@@H]1CC[C@@](C(=O)N2CCc3ncc(C(F)(F)F)cc3C2)(C(C)C)C1 | inactive | inactive | inactive | inactive | inactive | inactive | inactive | inactive | inactive | inactive |  |  |  |  |  |  | 
C/C=C/c1ccc(OC)cc1 | inactive | inactive | inactive | inactive | inactive | inactive | inactive | inactive | inactive | inactive |  |  |  |  |  |  | 
COC(=O)CCC(=O)OC | inactive | inactive | inactive | inactive | inactive | inactive | inactive | inactive | inactive | inactive |  |  |  |  |  |  | 
NC=O | inactive | inactive | inactive | inactive | inactive | inactive | inactive | inactive | inactive | inactive |  |  |  |  |  |  | 
CCCCc1nc2cccnc2n1Cc1ccc(-c2ccccc2-c2nnn[nH]2)cc1 | inactive | inactive | inactive | inactive | inactive | inactive | inactive | inactive | inactive | inactive |  |  |  |  |  |  | 
S=c1[nH]c2ccccc2s1 | inactive | inactive |  | inactive | inactive | inactive | inactive | inactive | inactive |  | 9.81 µM (active) | 8.08 µM (active) |  |  |  |  | 
C=CCc1ccc(OC)c(OC)c1 | inactive | inactive | inactive | inactive | inactive | inactive | inactive | inactive | inactive | inactive |  |  |  |  |  |  | 
Cc1ccc(C(C)(C)C)c(O)c1 | inactive | inactive | inactive | inactive | inactive | inactive | inactive | inactive | inactive | inactive |  |  |  |  |  |  | 
COC(=O)CCCC(=O)OC | inactive | inactive | inactive | inactive | inactive | inactive | inactive | inactive | inactive | inactive |  |  |  |  |  |  | 
O=C1CCCCC1 | inactive | inactive | inactive | inactive | inactive | inactive | inactive | inactive | inactive |  |  | 0.194 µM (active) |  |  |  |  | 
Cc1cc(SC2=C(O)C[C@@](CCc3ccc(N)cc3)(C(C)C)OC2=O)c(C(C)(C)C)cc1CO | inactive | inactive | inactive | inactive | inactive | inactive | inactive | inactive | inactive | inactive |  |  |  |  |  |  | 
CCc1nc(N)nc(N)c1-c1ccc(Cl)cc1 | inactive | inactive | inactive | inactive | inactive | inactive | inactive | inactive | inactive | inactive |  |  |  |  |  |  | 
CN(C)CCCN1c2ccccc2Sc2ccc(Cl)cc21 | inactive |  |  |  |  |  | inactive | inactive |  |  | 11.2 µM (active) | 15 µM (active) | 27.7 µM (active) | 5.41 µM (active) | 20 µM (active) | 28 µM (active) | 28.5 µM (active)
Oc1ccc(O)cc1 | inactive |  |  | inactive | inactive |  | inactive | inactive | inactive |  | 15.1 µM (active) | 10.7 µM (active) | 9.58 µM (active) |  |  | 25.7 µM (active) | 
O=NO | inactive | inactive | inactive | inactive | inactive | inactive | inactive | inactive | inactive | inactive |  |  |  |  |  |  | 
O=C1NC(=O)C(c2ccccc2)(c2ccccc2)N1 | inactive | inactive | inactive | inactive | inactive | inactive | inactive | inactive | inactive | inactive |  |  |  |  |  |  | 
CC1=C(C)S(=O)(=O)CCS1(=O)=O | inactive | inactive | inactive | inactive | inactive | inactive | inactive | inactive | inactive | inactive |  |  |  |  |  |  | 
Cn1cnc2c1c(=O)[nH]c(=O)n2C | inactive | inactive | inactive | inactive | inactive | inactive | inactive | inactive | inactive | inactive |  |  |  |  |  |  | 

SMILES | outcome [1] | outcome [2] | outcome [3] | outcome [4] | outcome [5] | outcome [6] | outcome [7] | outcome [8] | outcome [9] | outcome [10] | AC50 [3] | AC50 [10] | AC50 [2] | AC50 [4] | AC50 [5] | AC50 [6] | AC50 [9]
CC(C)(C)c1ccccc1 | inactive | inactive | inactive | inactive | inactive | inactive | inactive | inactive | inactive | inactive |  |  |  |  |  |  | 
C=CCCCCCCCCCCCC | inactive | inactive | inactive | inactive | inactive | inactive | inactive | inactive | inactive | inactive |  |  |  |  |  |  | 
CCCCC(CC)COP(=O)(OCC(CC)CCCC)OCC(CC)CCCC (stereo not given) | inactive | inactive | inactive | inactive | inactive | inactive | inactive | inactive | inactive |  |  | 7.89 µM (active) |  |  |  |  | 
O=C(N[C@@H](c1ccccc1)[C@@H]1CCCCN1)c1cccc(C(F)(F)F)c1Cl | inactive | inactive | inactive |  | inactive |  | inactive | inactive |  | inactive |  |  |  | 15.4 µM (active) |  | 30.3 µM (active) | 30.9 µM (active)
CS(=O)(=O)c1ccc([C@@H](C[C@H]2CCC(=O)C2)C(=O)Nc2cnccn2)cc1Cl | inactive | inactive | inactive | inactive | inactive | inactive | inactive | inactive | inactive | inactive |  |  |  |  |  |  | 
CC(=O)S[C@H](C(=O)N[C@H]1Cc2ccccc2[C@H]2CCC[C@@H](C(=O)O)N2C1=O)C(C)C | inactive |  | inactive | inactive | inactive | inactive | inactive | inactive | inactive | inactive |  |  | 3.97 µM (active) |  |  |  | 
COc1ccc(C(=O)Nc2nc3ccccc3c(NCc3ccccc3)c2C#N)cc1 | inactive | inactive | inactive |  | inactive | inactive | inactive | inactive | inactive | inactive |  |  |  | 9.66 µM (active) |  |  | 
NC(=Nc1ccccc1)Nc1ccccc1 | inactive | inactive |  | inactive | inactive | inactive | inactive | inactive | inactive | inactive | 3.97 µM (active) |  |  |  |  |  | 
O=C(NS(=O)(=O)/C=C/c1cccs1)c1ccc(F)cc1Br | inactive | inactive | inactive | inactive | inactive |  | inactive | inactive | inactive | inactive |  |  |  |  |  | 5.22 µM (active) | 
CCCCCCCC(=O)OC | inactive | inactive | inactive | inactive | inactive | inactive | inactive | inactive | inactive | inactive |  |  |  |  |  |  | 
O=C1c2c(O)cccc2Cc2cccc(O)c21 | inactive | inactive | inactive | inactive | inactive |  | inactive | inactive | inactive | inactive |  |  |  |  |  | 9.85 µM (active) | 
CC(=O)OCC(COC(C)=O)OC(C)=O | inactive | inactive | inactive | inactive | inactive | inactive | inactive | inactive | inactive | inactive |  |  |  |  |  |  | 
CC(C)c1cccc(C(C)C)c1NC(=O)NS(=O)(=O)c1cc(C(C)(C)O)co1 | inactive | inactive | inactive | inactive | inactive | inactive | inactive | inactive | inactive | inactive |  |  |  |  |  |  | 
CC(N)=O | inactive | inactive | inactive | inactive | inactive | inactive | inactive | inactive | inactive | inactive |  |  |  |  |  |  | 
OCC(O)CO | inactive | inactive | inactive | inactive | inactive | inactive | inactive | inactive | inactive | inactive |  |  |  |  |  |  | 
c1ccc2occc2c1 | inactive | inactive | inactive | inactive | inactive | inactive | inactive | inactive | inactive | inactive |  |  |  |  |  |  | 
Oc1ccccc1O | inactive |  |  | inactive | inactive |  | inactive | inactive | inactive |  | 3.97 µM (active) | 11 µM (active) | 10.4 µM (active) |  |  | 7.66 µM (active) | 
C#CC(O)C(CC)CCCC (stereo not given) | inactive | inactive | inactive | inactive | inactive |  | inactive | inactive | inactive | inactive |  |  |  |  |  | 37 µM (active) | 
CN(C)C(=O)NC1(c2ccccc2)CCN(CCC[C@]2(c3ccc(Cl)c(Cl)c3)CCCN(C(=O)c3ccccc3)C2)CC1 | inactive | inactive | inactive |  |  | inactive | inactive | inactive | inactive | inactive |  |  |  | 5 µM (active) | 0.037 µM (active) |  | 
Nc1nc(Cl)nc2c1ncn2[C@H]1C[C@H](O)[C@@H](CO)O1 | inactive | inactive | inactive | inactive | inactive |  | inactive | inactive | inactive | inactive |  |  |  |  |  | 0.54 µM (active) | 
CSc1ccc(Oc2ccc(S(N)(=O)=O)cc2CN(C)C)cc1C | inactive | inactive | inactive | inactive | inactive |  | inactive | inactive | inactive | inactive |  |  |  |  |  | 20 µM (active) | 
CCc1cc(C2=C(C(=O)O)N(c3ccccc3C(F)(F)F)S(=O)(=O)c3ccccc32)cc2c1OCO2 | inactive |  |  |  | inactive | inactive | inactive | inactive | inactive | inactive | 19.8 µM (active) |  | 9.8 µM (active) | 7.18 µM (active) |  |  | 
